Hits are enriched below; roughly 0.5% of the tested compounds scored in any of these assays.
AddAB inh = growth inhibition of E. coli expressing H. pylori AddAB, primary screen, AddAB inhibitor project, absorbance; inhibition, % at 11.9 µM; 330,000 compounds, 0.29% hits; AID 435030, 2010; in the data active = inhibition above about 12%;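 note: 0% = vehicle wells of infected cells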
phage Ecoli inh = growth loss of phage-infected E. coli, primary screen, RecBCD inhibitor project, absorbance, with phage, HTS; inhibition, % at 11.9 µM; 360,000 compounds, 0.26% hits; AID 651602, 2012; in the data active = inhibition above about 11%
E coli growth-1 = E. coli V3065 growth inhibition, primary screen, counter-screen for AddAB inhibitor project, absorbance, OD600; 18 h; inhibition, % at 11.9 µM; 330,000 compounds, 0.27% hits; AID 449728, 2010;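 active = inhibition above the campaign's mean inhibition across all tested compounds plus 3 SD, cut at about 9.9% in these data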;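 note: uninfected addAB+ strain grown without phage in ampicillin broth; 0% = DMSO wells and 100% = ciprofloxacin 0.95 µg/ml wells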
Tat transport = E. coli Tat export inhibitors, primary screen, MC4100, TorA-mCherry reporter, fluorescence, single point; inhibition, % at 10 µM; 340,000 compounds, 0.036% hits; AID 488895, 2010;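 active = mean replicate inhibition at least 50% and at least half of replicates individually reaching 50%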;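 note: exported cargo escapes ClpAP degradation while cytoplasmic cargo is degraded and loses fluorescence; 0% = median of neutral control wells and 100% = median of NaSCN control wells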
E coli growth-2 = E. coli growth inhibition, primary screen, OD600; AID 1053175, 2014; Escherichia coli growth, 23 h; stronger effect = lower value; OD600 absorbance (test concentration not listed); 330,000 compounds, 0.21% hits;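 active = OD600 absorbance below the run mean of sample wells minus 3.6 SD, in any replicate, cut at about 0.56 in these data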
RecBCD conf = growth loss of phage-infected RecBCD+ E. coli, confirmation, RecBCD inhibitor project, absorbance, E. coli V66, T4 gene 2 phage; shares compounds with phage Ecoli inh; E. coli V66 + T4 2- phage, growth OD; inhibition, % at 11.9 µM; 890 compounds, 45% hits; AID 651982, 2013;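 active = mean inhibition over triplicates exceeding the hit threshold derived in the original primary screen, cut at about 11% in these data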
Ecoli viability = E. coli viability inhibition, counter-screen for RecBCD inhibitor project, absorbance, high throughput. AID 651983, 2013. inhibition, % at 11.9 µM. absorbance (OD) growth. 890 compounds, 29% hits. shares compounds with phage Ecoli inh; in the data active = inhibition above about 20%;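 note: E. coli strain V66 grown with compound alone and no phage infection; 0% = bacteria with DMSO vehicle only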
AddAB counter = growth loss of phage-infected AddAB-carrying E. coli, confirmation, counter-screen for RecBCD inhibitor project, absorbance, E. coli V3065, T4 phage; shares compounds with phage Ecoli inh; E. coli expressing H. pylori AddAB + T4 phage, OD growth; gene 2 mutant T4, recBCD-deleted host; inhibition, % at 11.9 µM; 890 compounds, 45% hits;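 active = mean inhibition above the solvent-only control wells' mean plus 3 SD, cut at about 22% in these data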;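 note: higher means less bacterial growth from phage killing when AddAB is blocked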
An asterisk follows results filed as active; / = not tested or not shown.

SMILES	AddAB inh	phage Ecoli inh	E coli growth-1	Tat transport	E coli growth-2	RecBCD conf	Ecoli viability	AddAB counter
COc1ccc(C=NNC(=O)c2c(C)nc3ccc(Br)cn23)cc1OC	/	/	/	/	0.672	/	/	/
CNC(CC(C)C)C(=O)NC1C(=O)NC(CC(N)=O)C(=O)NC2C(=O)NC3C(=O)NC(C(=O)NC(C(=O)O)c4cc(O)cc(O)c4-c4cc3ccc4O)C(O)c3ccc(c(Cl)c3)Oc3cc2cc(c3OC2OC(CO)C(O)C(O)C2OC2CC(C)(N)C(O)C(C)O2)Oc2ccc(cc2Cl)C1O (stereo not drawn)	-1.9	11.4*	1.3	-34.8	/	4.2	7.6	15.3
O=C1C=CC(n2cc(F)c(=O)[nH]c2=O)O1 (stereo not drawn)	/	23.9*	/	/	/	31.8*	22.0*	46.3*
CNc1cccnc1C=NNC(N)=S	/	4.3	/	-10.0	/	/	/	/
O=[N+]([O-])c1ccc(O)c(C2CCCCC2)c1	/	12.0*	/	-4.9	0.188*	7.1	12.2	16.8
O=C(NCc1ccc2c(c1)CCO2)Nc1cccc(C(F)(F)F)c1	3.3	11.3*	-1.2	5.1	0.66	0.3	0.4	5.2
O=c1ncccn1C1OC(CO)C(O)C1O (stereo not drawn)	/	95.7*	/	/	/	92.7*	100.8*	98.0*
Cc1cc(NC(=O)c2cc(C)on2)no1	-0.9	1.2	-0.2	-14.6	0.724	/	/	/
O=C(COc1ccccc1)N/N=C/c1ccc([N+](=O)[O-])o1	10.1	11.6*	9.8*	-1.4	/	8.2	7.3	30.8*
Cc1ccc(N2CCN(N=Cc3cccnc3)CC2)cc1	/	/	/	/	0.68	/	/	/
O=C(C(=O)c1cc(Br)ccc1O)c1cc(Br)ccc1O	/	13.1*	/	-8.8	0.172*	12.7*	17.4	15.5
O=C(NNC(=O)c1cc2ccccc2o1)c1ccncc1	-1.8	4.2	-0.5	4.9	0.644	/	/	/
Cc1ccc2c(c1)n([O-])c1c([n+]2=O)CCCC1	0.8	-0.9	1.1	-3.6	0.688	/	/	/
Cc1ccc(/C=C/C(=O)c2c(C)nc3ccccn23)cc1	2.1	12.0*	1.6	-0.6	0.679	-2.2	-2.7	0.8
Cc1ccc(/C=C/C(=O)c2ccccc(=O)c2O)c(C)c1	7.1	12.7*	2.4	1.2	0.667	3.6	5.5	0.7
CCn1c(C(C#N)=NO)nc2ccccc21	/	/	/	/	0.693	/	/	/
Nc1nc(N)c2cc(S(=O)(=O)c3cccc(C(F)(F)F)c3)ccc2n1	/	23.5*	/	/	/	31.5*	27.3*	58.8*
CCSCCc1nnc(NC(=O)Nc2cccc(C(F)(F)F)c2)s1	5.0	11.0*	5.1	-7.8	0.695	4.2	6.5	5.0
Oc1cccc2cc(Nc3ccccc3)cnc12	/	22.7*	/	/	/	16.0*	19.2	25.1*
O=C(COc1ccccc1)NCC(=O)NN=Cc1ccco1	/	/	/	/	0.699	/	/	/
Cc1ccc(S(=O)(=O)N2C(c3ccc(C(C)C)cc3)CC=C(C(=O)O)C2c2ccccc2F)cc1 (stereo not drawn)	/	/	/	/	0.685	/	/	/
COc1ccc(-c2oc3ccccc3c(=O)c2OCC(=O)O)cc1	1.1	3.4	-2.5	-2.7	0.677	/	/	/
CCS(=O)(=O)NCCc1csc(-c2cccnc2)n1	-2.9	97.0*	0.7	0.0	0.703	-2.5	-2.8	3.1
Cn1c(N=Cc2ccc3c(c2)OCO3)nc2ccccc21	/	/	/	/	0.685	/	/	/
CNC(=S)NN=C(C)c1ccc(Cl)s1	/	/	/	/	0.678	/	/	/
SMILES	AddAB inh	phage Ecoli inh	E coli growth-1	Tat transport	E coli growth-2	RecBCD conf	Ecoli viability	AddAB counter
Cc1cc(=O)[nH]c(N=N/C(=N/Nc2ccccc2C)c2ccccc2)n1	1.1	5.0	3.1	2.5	/	/	/	/
C=CCOC(=O)C1=CC(c2csc3ccccc23)CC(OCc2ccc(CO)cc2)O1 (stereo not drawn)	/	/	/	/	0.655	/	/	/
CC(=NNC(=S)Nc1ccccc1)c1ccccn1	/	15.6*	/	/	/	6.6	9.1	7.2
CCN1CCN(c2ccc(NC(=O)c3ccc([N+](=O)[O-])o3)cc2Cl)CC1	/	20.9*	/	6.7	0.538	16.1*	17.9	101.6*
O=[N+]([O-])c1ccc2nc(-c3ccc(Cl)cc3)[nH]c2c1	9.6	11.1*	2.8	-1.3	0.556	3.4	5.5	8.6
S=C(NCc1ccccc1)Nc1ccc(Cl)cc1	4.0	5.0	6.3	-6.6	0.602	/	/	/
Cc1ccccc1C(=O)NCC(C)NC(=O)c1ccccc1C (stereo not drawn)	-0.1	99.8*	2.2	-4.4	0.688	-2.7	-1.5	1.5
COc1ccccc1C(=O)NNC(=S)NC(=O)c1cccs1	3.9	0.6	-0.2	8.2	/	/	/	/
N#C/C(=C\c1ccc(Sc2ccccc2)o1)c1nc2ccccc2[nH]1	1.1	1.7	0.6	6.6	0.692	/	/	/
CCCCCC=NNC(=O)Cc1ccc([N+](=O)[O-])cc1	/	/	/	/	0.718	/	/	/
O=[N+]([O-])c1ccc(C=NN2CCNC2=S)o1	/	101.4*	/	/	/	100.6*	102.0*	101.0*
COc1ccc2c(c1)OCC1C2N2C(=O)CN(Cc3ccco3)C(=O)[C@@]2(C)C1c1ccccc1 (stereo partly drawn)	/	/	/	/	0.685	/	/	/
CCn1c(C)cc(C(=O)COC(=O)CNC(=O)c2ccco2)c1C	/	11.4*	/	/	/	5.8	10.3	3.4
CC(=NN1CC(=O)NC1=O)c1ccc([N+](=O)[O-])o1	/	50.2*	/	3.0	0.13*	24.3*	43.6*	102.5*
O=C(c1ccco1)N1CCCN(Cc2nc(-c3ccc4c(c3)OCO4)no2)CC1	-1.7	14.9*	-0.2	3.8	0.677	1.1	1.4	-1.6
Nc1nc(=O)n(C2OC(CO)C(O)C2O)cc1F (stereo not drawn)	/	21.1*	/	/	/	25.7*	21.1*	52.8*
Cc1ccc2nc(C)cc(NN=Cc3cccc(O)c3)c2c1	/	/	/	/	0.664	/	/	/
O=S(=O)(NN=Cc1ccc(Cl)cc1)c1ccc(Cc2ncc(C(F)(F)F)cc2Cl)s1	/	/	/	/	0.736	/	/	/
Nc1ncn([C@H]2C[C@H](O)[C@@H](CO)O2)c(=O)n1	2.9	11.7*	3.8	-8.6	/	13.9*	7.8	33.6*
COc1ccc(-c2oc3ccccc3c(=O)c2OC(C)=O)cc1	12.1	11.3*	12.0*	-2.1	0.604	7.3	9.3	12.6
C/C(=N/NC(=O)c1cc2ccccc2cc1O)C1C(=O)c2ccccc2C1=O	9.4	11.2*	9.2	7.1	/	5.4	6.7	2.9
O=C(O)c1nn(CCSc2ccccc2F)c(=O)c2ccccc12	-1.1	36.7*	0.1	-4.0	0.701	-5.3	-5.5	-0.2
CC(=NN1CCN(c2ccc(Cl)cc2)CC1)c1cccs1	/	/	/	/	0.701	/	/	/
O=C(CSc1nnc(-c2ccccc2)n1Cc1ccccc1)NNC(=O)c1ccccc1O	12.0	12.2*	8.8	-4.9	0.568	3.6	4.2	3.8
CC(=NNC(=O)C(C)Oc1ccc([N+](=O)[O-])cc1)c1ccccn1 (stereo not drawn)	/	/	/	/	0.736	/	/	/
C(=NN1CCN(c2ccccc2)CC1)c1ccncc1	/	/	/	/	0.658	/	/	/

Compound activity from PubChem BioAssay.
